This is a sample that favours compounds with a hit; in the whole collection about 18% have one here.
TGFb inhibitor – qHTS for Inhibitors of TGF-b; Potency, µM (highest dose often 46.1 µM), inactives show top-dose activity, negative = inhibition, most hits filed as inhibitors; 1.2% of 410,000 active; HepG2 CAGA-GFP TGF-b/SMAD3 reporter, GFP fluorescence, 18 h; TGF-beta stimulated, 500 pg/mL final; note: potency is the fitted concentration of half-maximal effect; % is set by controls: 0 for no effect and ±100 for the full control effect; nearly all actives have a fitted effect of over 65% in size
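Cell-based qHTS in HEPG2 carrying a CAGA-GFP Smad reporter; compounds added before 500 pg/mL final TGF-beta, 18 h incubation at 37 degrees C, GFP fluorescence quantified per cell by imaging cytometry.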
TDP1 block – qHTS Assay for Inhibitors of Tyrosyl-DNA Phosphodiesterase (TDP1). recombinant TDP1, AlphaScreen DNA substrate cleavage. 0.28% of 350,000 active. Potency, µM (highest dose often 130 µM), for the others: at the top dose activity change, negative = inhibition, actives largely listed as inhibitors. AID 485290, 2010; note: potency is the fitted concentration of half-maximal effect; % is set by controls: 0 for no effect and ±100 for the full control effect; nearly all actives have a fitted effect of over 40% in size
Target sequence (Q9NUW8 whole entry, looked up): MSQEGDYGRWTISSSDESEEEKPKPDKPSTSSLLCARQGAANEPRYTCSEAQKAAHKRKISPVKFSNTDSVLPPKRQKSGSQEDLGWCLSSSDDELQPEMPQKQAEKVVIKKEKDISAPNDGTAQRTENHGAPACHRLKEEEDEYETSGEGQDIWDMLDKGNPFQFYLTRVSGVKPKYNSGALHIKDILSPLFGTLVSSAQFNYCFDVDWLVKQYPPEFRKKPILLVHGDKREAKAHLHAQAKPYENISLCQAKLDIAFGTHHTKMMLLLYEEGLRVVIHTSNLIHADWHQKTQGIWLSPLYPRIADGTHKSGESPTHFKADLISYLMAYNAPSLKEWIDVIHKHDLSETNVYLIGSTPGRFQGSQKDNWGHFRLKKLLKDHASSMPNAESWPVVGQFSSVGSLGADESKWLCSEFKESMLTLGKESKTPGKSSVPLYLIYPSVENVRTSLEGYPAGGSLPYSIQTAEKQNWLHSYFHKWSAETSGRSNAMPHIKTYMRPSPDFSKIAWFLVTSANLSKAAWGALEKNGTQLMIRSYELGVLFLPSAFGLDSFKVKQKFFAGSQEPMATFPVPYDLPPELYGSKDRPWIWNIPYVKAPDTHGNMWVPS
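E. coli-derived human Tdp1, 1 nM final. Cpd preinc 15 min RT; substrate 15 nM final, 5 min RT; AS bead mix 10 ug/ml final, 10 min RT. Signal loss = tyrosine-FITC cleavage. No-enzyme wells = max signal.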
IL1B secr inh – qHTS for Inhibitors of Inflammasome Signaling: IL-1-beta AlphaLISA Primary Screen; THP-1 LPS/ATP IL-1B secretion, AlphaLISA, 16 h; active compounds read low; activity change, % at 57.5 µM; 4.7% of 360,000 active; AID 743279, 2014; in the data active = activity change below about -50%; inconclusive = mostly about -30% to -49%; note: % is set by controls: 0 for no effect and ±100 for the full control effect
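Secreted IL-1B measured by AlphaLISA bead assay after 16 h compound exposure of THP-1 cells; compounds (final up to 57.5 uM) added 1 h before LPS (250 ng/mL) and ATP (1.25 mM) stimulation; lower signal means less secretion.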
DT40 TDP1 CPT – qHTS for Inhibitors of human tyrosyl-DNA phosphodiesterase 1 (TDP1): qHTS in cells in presence of CPT. chicken DT40 Tdp1-/-;hTDP1 cells + 20 nM CPT, ATP luminescence, 48 h. Potency, µM (top dose mostly 46.2 µM), for inactives: at the highest dose activity change, negative = growth inhibition, hits mostly inhibitors. 12% of 420,000 active; note: potency is the fitted concentration of half-maximal effect; % is set by controls: 0 for no effect and ±100 for the full control effect; nearly all actives have a fitted effect of over 55% in size
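Chicken DT40 Tdp1-/- cells stably complemented with human TDP1 were seeded at 400 cells/well in medium containing 20 nM camptothecin, exposed to pin-transferred compounds, and grown at 37 °C for at least 48 hr. Viability was read as ATP luminescence.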
DT40 TDP1 no CPT – qHTS for Inhibitors of human tyrosyl-DNA phosphodiesterase 1 (TDP1): qHTS in cells in absence of CPT; 15% of 420,000 active; DT40 Tdp1-/- hTDP1 cells, no CPT, ATP luminescence, 48 h; Potency, µM (top dose mostly 46.2 µM), for the others: top-dose activity change, negative = growth inhibition, hits mostly inhibitors; AID 686978, 2013; note: potency is the fitted concentration of half-maximal effect; % is set by controls: 0 for no effect and ±100 for the full control effect; nearly all actives have a fitted effect of over 55% in size
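Growth kinetics read by CellTiter-Glo luminescence after ≥48 hr at 37 °C. Cells: DT40 Tdp1-/- stably carrying human TDP1, 400 per well, compound exposure in the absence of CPT (DMSO vehicle).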
HepG2 viability – qHTS for Inhibitors of TGF-b: Cytotox Counterscreen | HepG2 CAGA-GFP viability, ATP luminescence, 18 h | Potency, µM (doses to about 46.1 µM), for inactives: at the highest dose activity change, negative = cytotoxicity, usual class: cytotoxic | 0.76% of 410,000 active; note: potency is the fitted concentration of half-maximal effect
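CellTiter-Glo luminescence gave cytotoxicity after 18 hours at 37 degrees C. The cells were HepG2 CAGA-GFP in 1% FBS DMEM, stimulated with 500 pg/mL TGF-beta after compound addition. %Activity was normalised to no-cell wells (complete cell-killing) and DMSO (no toxicity), and curves were fitted and classified.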
Starred values were filed as active, the others as inactive; i = inactive; ? = inconclusive; / = no result shown; [ ] = remark or other dose. Unless noted, calls come from the whole dose curve; as a rule, active = well fitted curve in the direction sought with a large enough effect; inconclusive = small, poorly fitted or top-dose-only effect, or another doubt; inactive = no such curve, though single readings can be large; an effect the other way counts as inactive or inconclusive.

SMILES	TGFb inhibitor	TDP1 block	IL1B secr inh	DT40 TDP1 CPT	DT40 TDP1 no CPT	HepG2 viability
CCOC(=O)c1ccc(N2C(=O)c3[nH]nc(-c4ccc(C)cc4)c3C2c2ccc(O)cc2)cc1 (stereo not drawn)	?	2%	/	?	?	-53%
Cc1ccc(CNS(=O)(=O)c2c(C(=O)N3CCCCCC3)c(C)n(C)c2C)cc1	-1%	7%	-23	-10%	0%	9%
CS(=O)(=O)c1ccc(S(=O)CC(=O)Oc2ccc(Cl)cc2)c([N+](=O)[O-])c1 (stereo not drawn)	?	3%	-99*	1.2µM*	0.58µM*	18µM*
COc1ccc(Cn2c(=O)c3cccnc3n(CC(=O)Nc3ccc(C)c(F)c3)c2=O)cc1	-3%	-1%	/	-17%	?	-20%
O=C(Nc1cccc(Oc2ccc3c(c2)C(=O)NC3=O)c1)c1cccs1	-2%	1%	0	-2%	-9%	-20%
CCC(Sc1nc(C)cc(C)n1)C(=O)Nc1nccs1 (stereo not drawn)	2%	3%	-7	28%	6%	3%
Oc1c(C(Nc2cccc(C(F)(F)F)c2)c2cccnc2)ccc2cccnc12 (stereo not drawn)	?	11%	38	?	?	-53%
N#Cc1ccccc1S(=O)(=O)N1CCN(C(=O)c2cc(=O)[nH]c3ccccc23)CC1	-1%	-4%	32	?	4%	-11%
Cc1c(Br)cnn1C(C)C(=O)N1CCN(c2ccc(F)cc2)CC1 (stereo not drawn)	2%	2%	-8	0%	?	-2%
COc1ccc(S(=O)(=O)Nc2cccc(-c3ccc(N4CCCCCC4)nn3)c2)c(OC)c1	?	1%	-23	?	29µM*	-2%
CC(=O)N1CCC[C@@]2(CCN(Cc3nccs3)C2)C1	/	/	/	9%	-1%	/
COc1ccc(Cl)cc1N1C(=O)CN(Cc2cc(OC)c(OC)c(OC)c2)C1=S	-10%	/	-1	15µM*	8.2µM*	-22%
O=C(NN=Cc1c(O)ccc2ccccc12)C1CC1	-27%	/	121	5.8µM*	5.2µM*	-34%
O=[N+]([O-])c1ccc(NC(c2ccccc2)c2ccc3cccnc3c2O)cc1 (stereo not drawn)	-7%	/	73	3.3µM*	4.6µM*	-1%
Cc1ccc(C)c(N2CCN(C(=O)CCc3nc(-c4ccc(Br)cc4)no3)CC2)c1	?	-2%[56.1 µM]	6	0%	-1%	-23%
Nc1ccc2c(c1)[nH]c(=O)c1ccccc12	-16%	/	-75*	?	?	-3%
Cc1cc(C(=O)CSc2nc3ccccc3c(=O)n2C)c(C)n1Cc1ccc2c(c1)OCO2	?	5%	-19	5.8µM*	6.5µM*	-2%
CC(C)c1ccc(NC(=O)CSc2nc(=O)n(CCCN3CCOCC3)c3c2CCCC3)cc1	-20%	/	-10	?	?	-5%
Cc1ccc(-c2onc(C)c2C)cc1S(=O)(=O)N1CCOc2ccc(Cl)cc21	?	-3%	/	?	15µM*	-45%
N#Cc1ccc(NC(=S)NC(=O)CCc2ccc(S(=O)(=O)N3CCOCC3)cc2)cc1	6%	?	23	13µM*	?	3%
O=C(NNC(=O)c1cccs1)c1ccccn1	1%	/	5	16µM*	?	-13%
CCOc1ccccc1OCCCC(=O)Nc1cccc(-n2cnnn2)c1C	-7%	2%	20	-17%	0%	0%
O=[N+]([O-])c1cccc(N=NN(CCO)c2cccc([N+](=O)[O-])c2)c1	-21%	7%	4	-21%	?	-16%
C[C@@H]1CN([C@@H](C)CO)C(=O)c2cccc(NS(=O)(=O)c3cccs3)c2O[C@H]1CN(C)Cc1ccc(C(F)(F)F)cc1	-22%	3%	-12	16µM*	?	-3%
CCCc1nc2ccccc2c(C(=O)OCC(=O)N2CCc3ccccc32)c1CC	?	0%	13	18µM*	12µM*	4%
SMILES	TGFb inhibitor	TDP1 block	IL1B secr inh	DT40 TDP1 CPT	DT40 TDP1 no CPT	HepG2 viability
CCC(C)NC(=O)Cn1c(=O)n(-c2ccc(C)c(C)c2)c(=O)c2c(C)c(C(=O)N(CC)CC)sc21 (stereo not drawn)	15%	0%	/	-24%	7%	1%
CN(C)Cc1ccccc1C(O)(c1ccccc1)c1ccccc1	8%	/	-71*	29µM*	?	3%
COc1ccccc1C(=O)Nc1ccc(C(=O)Nc2ccccc2C(=O)O)cc1	-7%	1%	9	?	?	4%
CNC(=O)C1CCN(C(=O)N2CC(C)Oc3ccc(Cl)cc32)CC1 (stereo not drawn)	-14%	9%	/	-1%	-21%	-29%
Cc1cc(Cl)c2cc3ccccc3cc2n1	?	1%	/	?	?	-15%
Fc1ccccc1NC(=S)Nc1ccc(Br)cc1	-25%	5%	-58*	15µM*	23µM*	-9%
Cc1ncccc1C(=O)N1CCCC(c2cc(C(=O)Nc3ccc(C(C)(C)C)cc3)no2)C1 (stereo not drawn)	23%	/	-19	13µM*	12µM*	-17%
CC(=O)c1cccc(NC(=O)Nc2cc3c(cc2N2CCCC2)n(C)c(=O)n3C)c1	-28%	10%	/	?	?	-39%
CCCCc1ccc(-n2nnnc2SCC(=O)Nc2cc(OC)c([N+](=O)[O-])cc2C)cc1	-9%	2%	-8	?	18µM*	-2%
Cn1c(=O)oc2cc(S(=O)(=O)NCc3ccncc3)ccc21	?	4%	75	8.2µM*	8.2µM*	-15%
CC(C)c1ccc(/C=N/NC(=O)c2ccccn2)cc1	3%	4%	-53*	0.033µM*	-11%	-22%
CC(C)(C)C(=O)NC(NC(=O)C(C)(C)C)c1ccc([N+](=O)[O-])cc1	4%	-1%	9	13%	11%	5%
Cc1nc(C)c(-c2ccc(SCC(=O)Nc3ccccc3F)nn2)s1	0%	4%	/	?	15µM*	-7%
COc1ccccc1N1CCN(S(=O)(=O)c2ccc3nc(-c4ccccc4)[nH]c3c2)CC1	-24%	11%	?	?	21µM*	1%

Screening results from PubChem.
